Assay results from PubChem BioAssay (NCI).
“And” between values parts separate entries of the source, which are not always exact repeats. Equal entries are not always repeated. About 83,000 compounds went through this panel and 20% of them were active in at least one assay; those are over-represented in the sample as a whole.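 Note: values are percent growth. 100 is the growth of untreated cells, values between 100 and 0 indicate rising inhibition; between -100 and 0 indicates cell death.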 The source made the active and inactive calls. Rule for the calls: active = growth percent below 10; inactive = the rest.

Legend:
Assay in all cases: NCI-60 one-dose screen, 48 h (100 = growth as untreated, 0 = no growth, -100 = all killed)
Conditions in all cases: 10 µM unless noted
HCT-15 colon = test system: HCT-15 colon
HT29 colon = test system: HT29 colon
SNB-75 CNS = test system: SNB-75 CNS
U251 CNS = test system: U251 CNS
PC-3 prostate = test system: PC-3 prostate
SK-MEL-5 melanoma = test system: SK-MEL-5 melanoma
UACC-62 melanoma = test system: UACC-62 melanoma
LOX IMVI melanoma = test system: LOX IMVI melanoma
SK-MEL-28 melanoma = test system: SK-MEL-28 melanoma
SK-MEL-2 melanoma = test system: SK-MEL-2 melanoma
EKVX NSCLC = test system: EKVX NSCLC
SN12C renal = test system: SN12C renal
UO-31 renal = test system: UO-31 renal
TK-10 renal = test system: TK-10 renal
ACHN renal = test system: ACHN renal
CAKI-1 renal = test system: CAKI-1 renal
CCRF-CEM leukemia = test system: CCRF-CEM leukemia
MOLT-4 leukemia = test system: MOLT-4 leukemia
A498 renal = test system: A498 renal
SNB-19 CNS = test system: SNB-19 CNS

Measured: growth

CC(C)c1ccc2nc3ccc(C(=O)NCCN4CCN(c5ccccc5)CC4)cn3c(=O)c2c1
active: SK-MEL-5 melanoma -25.3%
inactive: HCT-15 colon 44.5% | HT29 colon 38.8% | SNB-75 CNS 60.4% | U251 CNS 38.2% | PC-3 prostate 56.3% | UACC-62 melanoma 62% | LOX IMVI melanoma 56.1% | SK-MEL-28 melanoma 69.7% | SK-MEL-2 melanoma 75.4% | EKVX NSCLC 74.5% | SN12C renal 69.9% | UO-31 renal 50% | TK-10 renal 93.9% | ACHN renal 72.1% | CAKI-1 renal 63.4% | CCRF-CEM leukemia 50.7% | MOLT-4 leukemia 38%

CCOc1ccc(-c2nc3ccc(-c4nc5ccc(N6CCN(C)CC6)cc5[nH]4)cc3[nH]2)cc1
inactive: HCT-15 colon 23.7% | UO-31 renal 23.2%
active: HT29 colon -68.3% | SNB-75 CNS -90.2% | U251 CNS -98.1% | PC-3 prostate -47.8% | SK-MEL-5 melanoma -96.7% | UACC-62 melanoma -96.5% | LOX IMVI melanoma -88% | SK-MEL-28 melanoma -88.6% | SK-MEL-2 melanoma 4.1% | EKVX NSCLC -75.5% | SN12C renal -91.4% | TK-10 renal -84.9% | ACHN renal -33.8% | CAKI-1 renal -43.8% | A498 renal -91.6% | CCRF-CEM leukemia 4.03% | MOLT-4 leukemia -60.5%

C=CCOc1ccc(N=NC(C#N)C#N)cc1
inactive: HCT-15 colon 56.9% | HT29 colon 72.7% | SNB-75 CNS 74.3% | SNB-19 CNS 94% | U251 CNS 84.6% | PC-3 prostate 70.4% | UACC-62 melanoma 47.7% | LOX IMVI melanoma 26% | SK-MEL-28 melanoma 65.1% | SK-MEL-2 melanoma 87.3% | EKVX NSCLC 92.6% | SN12C renal 85.7% | UO-31 renal 41.4% | TK-10 renal 62.6% | ACHN renal 36% | CAKI-1 renal 25.6% | A498 renal 76% | CCRF-CEM leukemia 13.6% | MOLT-4 leukemia 19.5%

Cc1ccc(C(=Nc2ccccc2)N=P(c2ccccc2)(c2ccccc2)c2ccccc2)cc1
inactive: SNB-75 CNS 15.6%
active: HCT-15 colon 2.78% | HT29 colon 2.74% | SNB-19 CNS -15.8% | U251 CNS -7.18% | PC-3 prostate -31.5% | SK-MEL-5 melanoma -96.6% | UACC-62 melanoma -78.5% | SK-MEL-28 melanoma -48.6% | SK-MEL-2 melanoma -51.8% | EKVX NSCLC -16.8% | SN12C renal -10.1% | UO-31 renal -79.6% | TK-10 renal -23.4% | ACHN renal 2.97% | CAKI-1 renal -32.1% | A498 renal -56.7% | CCRF-CEM leukemia -30.2% | MOLT-4 leukemia 1.64%

O=C(/C=C/C=C/c1ccccc1)c1ccco1
inactive: HCT-15 colon 92.2% | HT29 colon 85.4% | SNB-75 CNS 83% | U251 CNS 56.4% | PC-3 prostate 85.9% | SK-MEL-5 melanoma 91.1% | UACC-62 melanoma 72.1% | LOX IMVI melanoma 64.8% | SK-MEL-28 melanoma 123% | SK-MEL-2 melanoma 103% | EKVX NSCLC 112% | SN12C renal 99.8% | UO-31 renal 62.6% | TK-10 renal 128% | ACHN renal 107% | CAKI-1 renal 97.3% | CCRF-CEM leukemia 30.2%

CCOC(=O)c1c(C)[nH]c(CO)c1C
inactive: HCT-15 colon 106% | HT29 colon 96.4% | SNB-75 CNS 101% | SNB-19 CNS 98.4% | U251 CNS 99% | PC-3 prostate 98.1% | SK-MEL-5 melanoma 99.1% | UACC-62 melanoma 93.4% | SK-MEL-28 melanoma 103% | SK-MEL-2 melanoma 101% | EKVX NSCLC 79.1% | SN12C renal 95.2% | UO-31 renal 92.5% | TK-10 renal 106% | ACHN renal 107% | CCRF-CEM leukemia 98.2% | MOLT-4 leukemia 96.6%

CC(=O)Nc1cccc2cc(O)ccc12
inactive: HCT-15 colon 112% and 107% and 99.9% | HT29 colon 115% and 107% and 95.8% | SNB-75 CNS 91.4% and 101% and 75.3% | U251 CNS 108% and 102% and 101% | PC-3 prostate 104% and 96.3% and 80.3% | SK-MEL-5 melanoma 113% and 117% and 106% | UACC-62 melanoma 96.3% and 90.9% and 96.9% | LOX IMVI melanoma 104% and 106% | SK-MEL-28 melanoma 110% and 111% and 104% | SK-MEL-2 melanoma 125% and 101% | EKVX NSCLC 101% and 120% and 99.3% | SN12C renal 107% and 94.4% and 97.2% | UO-31 renal 94.6% and 89.5% and 75.1% | TK-10 renal 123% and 99.7% and 97.9% | ACHN renal 104% and 109% and 100% | A498 renal 99.2% and 108% and 109% | CCRF-CEM leukemia 98.1% and 101% and 104% | MOLT-4 leukemia 111% and 108% and 98.5%

Nc1ncnc2c1ncn2C1OC(CO)C(O)C1O (centres undefined)
inactive: HCT-15 colon 109% and 33.5% and 105% | HT29 colon 109% and 35.6% and 98.4% | SNB-75 CNS 99.1% and 50.2% and 91.3% | U251 CNS 107% and 92.7% and 104% | PC-3 prostate 81.4% and 29.8% and 98.9% | SK-MEL-5 melanoma 107% and 103% and 102% | UACC-62 melanoma 110% and 82.7% and 101% | LOX IMVI melanoma 106% and 57.2% and 94.6% | SK-MEL-28 melanoma 116% and 124% and 125% | SK-MEL-2 melanoma 144% and 67.2% and 121% | EKVX NSCLC 116% and 88.3% and 105% | SN12C renal 103% and 90.3% and 97.5% | UO-31 renal 92.9% and 76.6% and 90.3% | TK-10 renal 114% and 106% and 118% | ACHN renal 111% and 84.1% and 98.9% | CAKI-1 renal 103% and 109% and 94.5% | A498 renal 123% and 107% and 128% | CCRF-CEM leukemia 96.7% and 119% and 105% | MOLT-4 leukemia 102% and 111% and 109%

CCC(=O)Sc1ccccc1C(=O)Nc1ccc(Cl)cc1
inactive: HCT-15 colon 46% | HT29 colon 17% | SNB-75 CNS 76.7% | SNB-19 CNS 76.1% | U251 CNS 36.5% | PC-3 prostate 66.9% | UACC-62 melanoma 54.1% | LOX IMVI melanoma 42.2% | SK-MEL-28 melanoma 49.8% | SK-MEL-2 melanoma 133% | EKVX NSCLC 29.5% | SN12C renal 49.5% | UO-31 renal 61.6% | TK-10 renal 69.4% | ACHN renal 73.2% | CAKI-1 renal 31.9% | A498 renal 36.8% | CCRF-CEM leukemia 27.1% | MOLT-4 leukemia 30.9%

O=C(Nc1ccc(F)cc1)ON=C1CCCCC1
inactive: HCT-15 colon 97% [100 µM] | HT29 colon 103% [100 µM] | SNB-75 CNS 85% [100 µM] | U251 CNS 102% [100 µM] | PC-3 prostate 89.5% [100 µM] | SK-MEL-5 melanoma 99.6% [100 µM] | UACC-62 melanoma 54.5% [100 µM] | LOX IMVI melanoma 88.2% [100 µM] | SK-MEL-28 melanoma 108% [100 µM] | SK-MEL-2 melanoma 102% [100 µM] | EKVX NSCLC 111% [100 µM] | SN12C renal 100% [100 µM] | UO-31 renal 92.2% [100 µM] | TK-10 renal 101% [100 µM] | ACHN renal 97.9% [100 µM] | CAKI-1 renal 79.3% [100 µM] | CCRF-CEM leukemia 97.2% [100 µM] | MOLT-4 leukemia 95.3% [100 µM]

NC(=S)N/N=C\c1nccc2c(C(F)(F)C(F)(F)C(F)(F)F)cccc12
active: HT29 colon 8.84% | U251 CNS -9.91% | PC-3 prostate 9.51% | UACC-62 melanoma -39.8% | LOX IMVI melanoma 4.13% | SK-MEL-2 melanoma 7.18% | UO-31 renal -31.9% | ACHN renal -0.888% | CAKI-1 renal -5.07% | CCRF-CEM leukemia -8.14% | MOLT-4 leukemia -30.9%
inactive: HCT-15 colon 28.2% | SNB-75 CNS 20.2% | SNB-19 CNS 21.8% | SK-MEL-28 melanoma 25.2% | EKVX NSCLC 11.8% | SN12C renal 15.6% | TK-10 renal 11.9%

O=C1N[C@H]2[C@H](CS[C@H]2CCCCC(=O)N(CCP(c2ccccc2)c2ccccc2)CCP(c2ccccc2)c2ccccc2)N1
inactive: HCT-15 colon 78.6% | HT29 colon 59.3% | SNB-75 CNS 104% | U251 CNS 50.8% | PC-3 prostate 71.7% | SK-MEL-5 melanoma 87.8% | UACC-62 melanoma 88.3% | LOX IMVI melanoma 76% | SK-MEL-28 melanoma 99.7% | SK-MEL-2 melanoma 81.3% | EKVX NSCLC 75.3% | SN12C renal 94.4% | UO-31 renal 77.3% | TK-10 renal 97.4% | ACHN renal 95.7% | CAKI-1 renal 99.2% | A498 renal 94.2% | CCRF-CEM leukemia 62.7% | MOLT-4 leukemia 82.8%

O=Nc1ccccc1N=O
inactive: HCT-15 colon 51.4% | HT29 colon 81.6% | SNB-75 CNS 46.6% | SNB-19 CNS 88.6% | U251 CNS 78.3% | PC-3 prostate 83.9% | SK-MEL-5 melanoma 87.2% | UACC-62 melanoma 71.2% | SK-MEL-28 melanoma 92.9% | SK-MEL-2 melanoma 90.2% | EKVX NSCLC 88.7% | SN12C renal 71.6% | UO-31 renal 64% | TK-10 renal 115% | ACHN renal 84.5% | CAKI-1 renal 81.1% | A498 renal 110% | CCRF-CEM leukemia 97.5% | MOLT-4 leukemia 99.9%
